Consider 40 compounds from PubChem BioAssay.

SMILES strings stand for the structures. Values without a mark were called inactive. Calls of active or inactive are those of the source.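 The calls were made as follows, unless noted: active = GFP response above 150% of the DMSO level; inconclusive = fewer than 70 events counted for a yeast strain; inactive = the rest.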

One test is described as follows: TOR pathway reporter MEP2-GFP, retest of hits – S. cerevisiae, flow cytometry GFP, cherry picks, confirmation (AID 2272;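 active = GFP response above 150% of the DMSO control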;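 also: ratio of well signal to plate DMSO mean so 100% equals DMSO level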). Particulars: S. cerevisiae MEP2-GFP strain, 3 h, at 10 µM, active compounds read high.
Consider `Cc1cccn2c(=O)c(/C=C(\C#N)C(N)=O)c(N3CCN(Cc4ccc5c(c4)OCO5)CC3)nc12`, for which the GFP response vs DMSO is 101%.
With `O=S(=O)(CCN(CCS(=O)(=O)C(F)(F)F)CC1CCCO1)C(F)(F)F` (stereo not given), the GFP response vs DMSO was 118%.
On to `COc1cc(NC(=O)C(C)C)ccc1NC(=O)c1cc2ccccc2o1`, for which the GFP response vs DMSO was 102%.
The same measure, in the same setting: under `COc1cc(/C=C2/N=C(c3ccccc3)OC2=O)c(F)cc1OCc1ccccc1` stands 101%.
Still for that read-out and setting: under `Cc1cccc(C)c1OCCOC(=O)c1n[nH]c2ccccc12` stands 106%; under `Cc1ccc(/C=N\NC(=O)c2cc(OCC(F)(F)F)ccc2OCC(F)(F)F)cc1`, 94.1%.
The same measure, in the same setting: under `CCOCCCNC(=O)/C(C#N)=C/c1ccc([N+](=O)[O-])o1` stands 285% (active).
On to `O=c1[nH]c(CN2CCCCC2)nc2c1C1(CCCCC1)Cc1ccccc1-2`, for which the GFP response vs DMSO is 100%.
For `CSC1=NC(=O)/C(=C/c2ccc(SC)cc2)S1`, the GFP response vs DMSO was 110%.
Take `COC(=O)Nc1c(-c2ccccc2)nc2ccccn12`: the GFP response vs DMSO was 98.3%.
`CCCc1[nH]nc2c1C(c1ccc(O)c(OC)c1)C(C#N)=C(N)O2` (stereo not given): the GFP response vs DMSO was 107%.
Still for that read-out and setting: under `CCc1ccc2c(c1)/C(=C/C(=O)c1cccs1)C(=O)N2` stands 100%.
On the same count and under the same terms, under `CCN(C(=O)c1ccccc1Cl)c1ccccc1` stands 99.3%; under `COCCNc1c(-c2ccc(O)cc2)nc2ccc(Cl)cn12`, 98.3%; under `CC(C)(C)c1ccc(C(=O)N/N=C/c2cccc(Cl)c2)cc1`, 99.3%.
On the same count and under the same terms, the result for `O=C(COC(=O)C1CCN(c2ccc(C(F)(F)F)cn2)CC1)Nc1cccc(F)c1` reads 96.2%; that for `COc1ccc(Cc2nnc(NC(=O)c3ccccc3F)s2)cc1`, 100%; that for `COC(=O)c1cccc(-n2c(CCC(=O)O)ccc2-c2cccs2)c1`, 98.8%.
Regarding `CC(=O)Oc1ccc(/C=c2\sc3ncnn3c2=O)cc1`, the GFP response vs DMSO is 101%.
The same measure, in the same setting: the result for `CCNC(=O)c1c(O)c2cccc3c2n(c1=O)CC3` reads 94.7%.
Regarding `Cc1ccc(C(=O)NNC(=S)NC(=O)c2ccco2)cc1`, the GFP response vs DMSO is 115%.
On to `CCOC(=O)c1sc(NC(=O)CN2C(=O)c3cccc4cccc(c34)C2=O)nc1C`, for which the GFP response vs DMSO is 100%.
In the case of `Cc1ccc(NC(=O)c2ccccc2O)cc1`, the GFP response vs DMSO is 110%.
Still for that read-out and setting: the result for `O=C(NCCN1CCOCC1)c1ccc(CS(=O)(=O)Cc2ccccc2F)o1` reads 103%; that for `Cc1ccc(-n2nnnc2C(Cl)(Cl)c2nnnn2-c2ccc(C)cc2)cc1`, 112%; that for `COc1ccc(CC(=O)Oc2ccccc2C)cc1`, 102%.
`Cc1ccc(S(=O)(=O)N(Cc2ccccc2)Cc2ccco2)cc1`: the GFP response vs DMSO is 97.8%.
Same read-out and setting: the result for `Cc1cc(NC(=O)c2cccnc2Cl)ccc1NC(=O)c1cc2ccccc2o1` reads 105%; that for `Cc1ccc(NC(=O)CCCSc2nc3ccccc3[nH]2)cc1`, 98.8%.
Consider `Cc1ccc(C(=O)Sc2cccccc2=O)cc1`, for which the GFP response vs DMSO is 132%.
Still for that read-out and setting: the result for `COc1ccccc1-c1noc(CCC(=O)Nc2cccc(C(F)(F)F)c2)n1` reads 107%; that for `Nc1cccnc1S(=O)(=O)c1ccccc1`, 100%.
The same measure, in the same setting: the result for `O=C(O)CCc1ccc(-c2ccccc2)o1` reads 96.2%; that for `Nc1nc(SCC(=O)Nc2cc(C(F)(F)F)ccc2N2CCOCC2)n[nH]1`, 105%; that for `Cc1ncc2c(n1)-c1cc(F)ccc1SC2`, 109%.
The same measure, in the same setting: the result for `Cc1ccc2c(c1)c(/C=C/c1cc[n+](C)cc1)c(C)n2C` reads 226% (active); that for `COc1ccc(CCNC2=C(Cl)C(=O)N(CCc3ccc(OC)c(OC)c3)C2=O)cc1OC`, 108%; that for `Cc1cccc(NC(=S)NCC23C=CC(O2)C2C(=O)N(c4ccc(Cl)cc4)C(=O)C23)c1` (stereo not given), 102%.
Regarding `O=C(CSc1nnc(-c2ccccn2)n1Cc1ccccc1)N1CCOCC1`, the GFP response vs DMSO is 108%.
The same measure, in the same setting: under `COc1ccc(-c2nc(-c3ccccc3OC)no2)cc1OC` stands 105%.

A short description of a further test: yeast AGP1-GFP fluorescence change, single-dose – cell-based, flow cytometry, S. cerevisiae, cherry picks, confirmation (AID 2273).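 Also: median GFP channel fluorescence over the whole cell population gate.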 Particulars: S. cerevisiae AGP1-GFP strain, 3 h, at 10 µM.
For the compound `Cc1cccn2c(=O)c(/C=C(\C#N)C(N)=O)c(N3CCN(Cc4ccc5c(c4)OCO5)CC3)nc12`, the GFP response, % of DMSO is 100%.
Same read-out and setting: the result for `O=S(=O)(CCN(CCS(=O)(=O)C(F)(F)F)CC1CCCO1)C(F)(F)F` (stereo not given) reads 94.5%; that for `COc1cc(NC(=O)C(C)C)ccc1NC(=O)c1cc2ccccc2o1`, 97.8%; that for `COc1cc(/C=C2/N=C(c3ccccc3)OC2=O)c(F)cc1OCc1ccccc1`, 108%.
On the same count and under the same terms, the result for `Cc1cccc(C)c1OCCOC(=O)c1n[nH]c2ccccc12` reads 91.9%.
Same read-out and setting: under `Cc1ccc(/C=N\NC(=O)c2cc(OCC(F)(F)F)ccc2OCC(F)(F)F)cc1` stands 102%; under `CCOCCCNC(=O)/C(C#N)=C/c1ccc([N+](=O)[O-])o1`, 122%.
On to `O=c1[nH]c(CN2CCCCC2)nc2c1C1(CCCCC1)Cc1ccccc1-2`, for which the GFP response, % of DMSO is 99.2%.
On the same count and under the same terms, the result for `CSC1=NC(=O)/C(=C/c2ccc(SC)cc2)S1` reads 107%; that for `COC(=O)Nc1c(-c2ccccc2)nc2ccccn12`, 93.7%.
Turning to `CCCc1[nH]nc2c1C(c1ccc(O)c(OC)c1)C(C#N)=C(N)O2` (stereo not given), the GFP response, % of DMSO was 97.6%.
With `CCc1ccc2c(c1)/C(=C/C(=O)c1cccs1)C(=O)N2`, the GFP response, % of DMSO was 104%.
On the same count and under the same terms, the result for `CCN(C(=O)c1ccccc1Cl)c1ccccc1` reads 98.8%.
Still for that read-out and setting: under `COCCNc1c(-c2ccc(O)cc2)nc2ccc(Cl)cn12` stands 93.1%; under `CC(C)(C)c1ccc(C(=O)N/N=C/c2cccc(Cl)c2)cc1`, 97%; under `O=C(COC(=O)C1CCN(c2ccc(C(F)(F)F)cn2)CC1)Nc1cccc(F)c1`, 97.2%.
Same read-out and setting: under `COc1ccc(Cc2nnc(NC(=O)c3ccccc3F)s2)cc1` stands 98.3%; under `COC(=O)c1cccc(-n2c(CCC(=O)O)ccc2-c2cccs2)c1`, 103%; under `CC(=O)Oc1ccc(/C=c2\sc3ncnn3c2=O)cc1`, 98.8%.
`CCNC(=O)c1c(O)c2cccc3c2n(c1=O)CC3`: the GFP response, % of DMSO was 99%.
In the case of `Cc1ccc(C(=O)NNC(=S)NC(=O)c2ccco2)cc1`, the GFP response, % of DMSO was 103%.
Consider `CCOC(=O)c1sc(NC(=O)CN2C(=O)c3cccc4cccc(c34)C2=O)nc1C`, for which the GFP response, % of DMSO is 98.3%.
`Cc1ccc(NC(=O)c2ccccc2O)cc1`: the GFP response, % of DMSO was 101%.
In the case of `O=C(NCCN1CCOCC1)c1ccc(CS(=O)(=O)Cc2ccccc2F)o1`, the GFP response, % of DMSO was 104%.
Take `Cc1ccc(-n2nnnc2C(Cl)(Cl)c2nnnn2-c2ccc(C)cc2)cc1`: the GFP response, % of DMSO is 100%.
On the same count and under the same terms, under `COc1ccc(CC(=O)Oc2ccccc2C)cc1` stands 94.3%.
On the same count and under the same terms, under `Cc1ccc(S(=O)(=O)N(Cc2ccccc2)Cc2ccco2)cc1` stands 97.8%; under `Cc1cc(NC(=O)c2cccnc2Cl)ccc1NC(=O)c1cc2ccccc2o1`, 98.8%.
Consider `Cc1ccc(NC(=O)CCCSc2nc3ccccc3[nH]2)cc1`, for which the GFP response, % of DMSO is 106%.
Same read-out and setting: under `Cc1ccc(C(=O)Sc2cccccc2=O)cc1` stands 104%; under `COc1ccccc1-c1noc(CCC(=O)Nc2cccc(C(F)(F)F)c2)n1`, 102%.
Still for that read-out and setting: the result for `Nc1cccnc1S(=O)(=O)c1ccccc1` reads 98.5%.
Turning to `O=C(O)CCc1ccc(-c2ccccc2)o1`, the GFP response, % of DMSO is 93.1%.
In the case of `Nc1nc(SCC(=O)Nc2cc(C(F)(F)F)ccc2N2CCOCC2)n[nH]1`, the GFP response, % of DMSO was 101%.
The same measure, in the same setting: the result for `Cc1ncc2c(n1)-c1cc(F)ccc1SC2` reads 94.5%; that for `Cc1ccc2c(c1)c(/C=C/c1cc[n+](C)cc1)c(C)n2C`, 114%.
Same read-out and setting: under `COc1ccc(CCNC2=C(Cl)C(=O)N(CCc3ccc(OC)c(OC)c3)C2=O)cc1OC` stands 101%; under `Cc1cccc(NC(=S)NCC23C=CC(O2)C2C(=O)N(c4ccc(Cl)cc4)C(=O)C23)c1` (stereo not given), 100%; under `O=C(CSc1nnc(-c2ccccn2)n1Cc1ccccc1)N1CCOCC1`, 101%.
Take `COc1ccc(-c2nc(-c3ccccc3OC)no2)cc1OC`: the GFP response, % of DMSO is 91.8%.
